Data on eight compounds can be found in PubChem BioAssay (NCI).

Structures are written as SMILES. Several values for one entry are separate records, joined by “and”; a condition that tells them apart may be missing. Equal entries are not always repeated. About 79,000 compounds went through this panel and 15% of them were active in at least one assay; those are over-represented in the sample as a whole. A number with no mark means an inactive call. Activity calls are given as the source filed them. No stated cut-off is given here; in the data, active means growth inhibition above about 70%; inactive means the rest.

Assay [1] can be described thus: NCI Yeast Anticancer Drug Screen. Data for the rad50 strain (AID 155).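 Further: 0% = growth of vehicle-only cultures of the same strain.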 The note with it: S. cerevisiae rad50 strain growth inhibition, hits give high values. The method, boiled down:
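A DNA repair-deficient yeast mutant serves as the test organism; compound-induced growth inhibition is calculated against vehicle-treated cells.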

Assay [2] is described as follows: NCI Yeast Anticancer Drug Screen. Data for the mec2-1 strain (AID 157). As to conditions: S. cerevisiae mec2-1 strain, hits give high values. The method, boiled down:
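Growth inhibition is read against vehicle-treated controls after compound exposure of the mec2-1 yeast strain, which is defective in DNA damage repair or cell cycle control.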

Assay [3] is described as follows: NCI Yeast Anticancer Drug Screen. Data for the sgs1 mgt1 strain (AID 161).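 Further: 0% = growth of cultures given vehicle only.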 As to conditions: S. cerevisiae sgs1 mgt1 strain, hits give high values. In short, it runs like this: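 Growth of a repair-deficient yeast mutant was monitored after compound treatment and expressed as inhibition relative to vehicle-treated cultures.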
Assay [4] can be described thus: NCI Yeast Anticancer Drug Screen. Data for the cln2 rad14 strain (AID 165).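 Further: 0% = growth equal to vehicle treated cultures.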 As to conditions: S. cerevisiae cln2 rad14 strain, hits give high values. In short, it runs like this: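 Growth inhibition, relative to vehicle-treated controls, is the read-out. The test organism is a yeast strain with defined genetic alterations, cln2 rad14.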
A short description of assay [5]: NCI Yeast Anticancer Drug Screen. Data for the bub3 strain (AID 167). As to conditions: S. cerevisiae bub3 mutant strain, hits give high values. In short, it runs like this:
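Inhibition values come from growth of compound-treated mutant yeast normalised to vehicle-treated controls.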

A short description of assay [6]: NCI Yeast Anticancer Drug Screen. Data for the mlh1 rad18 strain (AID 175). As to conditions: S. cerevisiae mlh1 rad18 strain growth inhibition, hits give high values. In short, it runs like this:
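Cells of a genetically altered yeast strain, deficient in DNA damage repair, were treated with compound. Their growth was then compared with that of vehicle-treated cultures to give inhibition.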

The mark [7] stands for this setting: at 5.0 µM (retest, dose inferred, filed as 0.5).
The mark [8] stands for this setting: at 50.0 µM (retest, dose inferred, filed as 5.0).

For the compound `Cc1cccc(N=NC(C#N)C#N)c1`, the growth inhibition in assay [1] (setting [7]) was 30%; in assay [1] (setting [8]), 95% (active); in assay [2] (setting [7]), 10%; in assay [2] (setting [8]), 96% (active); in assay [3] (setting [7]), 24%; in assay [3] (setting [8]) it was 95% (active). In addition, the growth inhibition was -7% in assay [4] (setting [7]); 86% (active) in assay [4] (setting [8]); 1% in assay [5] (setting [7]); 94% (active) in assay [5] (setting [8]); -9% in assay [6] (setting [7]); 95% (active) in assay [6] (setting [8]).
Take `COc1ccc(N=NC(C#N)C#N)cc1`: the growth inhibition in assay [1] (setting [7]) was 32%; in assay [1] (setting [8]), 95% (active); in assay [2] (setting [7]), 6%; in assay [2] (setting [8]), 97% (active); in assay [3] (setting [7]), 24%; in assay [3] (setting [8]), 98% (active). Moreover, the growth inhibition in assay [4] (setting [7]) was 2%; in assay [4] (setting [8]) it was 96% (active); in assay [5] (setting [7]) it was 1%; in assay [5] (setting [8]) it was 98% (active); in assay [6] (setting [7]), -10%; in assay [6] (setting [8]) it was 96% (active).
For `Cc1ccc2[nH]cc(CC(=O)O)c2c1`, the growth inhibition in assay [1] (setting [7]) was 95% (active); in assay [1] (setting [8]), 99% (active); in assay [2] (setting [7]), 97% (active); in assay [2] (setting [8]), 100% (active); in assay [4] (setting [7]), 42%; in assay [4] (setting [8]) it was 99% (active). The growth inhibition in assay [5] (setting [7]) was 99% (active); in assay [5] (setting [8]), 100% (active); in assay [6] (setting [7]) it was 85% (active); in assay [6] (setting [8]), 99% (active).
Turning to `Nc1cccc2c1-c1ccccc1C2=O`, the growth inhibition is 15% in assay [1] (setting [7]); 89% (active) in assay [1] (setting [8]); 1% in assay [2] (setting [7]); 18% in assay [2] (setting [8]); 4% in assay [3] (setting [7]); 47% in assay [3] (setting [8]). For the same compound, the growth inhibition in assay [4] (setting [7]) was -1%; in assay [4] (setting [8]) it was -7%; in assay [5] (setting [7]), 1%; in assay [5] (setting [8]), 15%; in assay [6] (setting [7]) it was -35%; in assay [6] (setting [8]) it was 29%.
On to `Clc1ccc(-n2ncc3c(Cl)nc(Cl)nc32)cc1`, for which the growth inhibition in assay [1] (setting [7]) was 98% (active); in assay [1] (setting [8]), 99% (active); in assay [2] (setting [7]) it was 99% (active); in assay [2] (setting [8]) it was 99% (active); in assay [3] (setting [7]), 100% (active); in assay [3] (setting [8]) it was 99% (active). The growth inhibition was 97% (active) in assay [4] (setting [7]); 98% (active) in assay [4] (setting [8]); 99% (active) in assay [5] (setting [7]); 99% (active) in assay [5] (setting [8]); 99% (active) in assay [6] (setting [7]); 99% (active) in assay [6] (setting [8]).
On to `S=c1sc2ccccc2n1CCNc1ccccc1`, for which the growth inhibition was 8% in assay [1] (setting [7]); 90% (active) in assay [1] (setting [8]); -3% in assay [2] (setting [7]); 73% (active) in assay [2] (setting [8]); 4% in assay [3] (setting [7]); 98% (active) in assay [3] (setting [8]). The growth inhibition in assay [5] (setting [7]) is 6%; in assay [5] (setting [8]), 92% (active); in assay [6] (setting [7]) it was -10%; in assay [6] (setting [8]) it was 64%.
As to `Cc1ccc(NC2=CC(=O)C(=O)c3ccccc32)cc1`, the growth inhibition in assay [1] (at 50.0 µM) is 30% and 22.6% and 45.2%; in assay [2] (at 50.0 µM), 40.7% and 36% and 14.1%; in assay [3] (at 50.0 µM) it was 25% and 26.8% and 32.3%; in assay [4] (at 50.0 µM), 5.55% and 8.9% and 30.9%; in assay [5] (at 50.0 µM), 25.1% and 26.9% and 54.6%; in assay [6] (at 50.0 µM), 15.4% and 60.9% and 33.4%.
For the compound `COc1ccc(C(C)=O)cc1OC`, the growth inhibition in assay [1] (at 50.0 µM) was -0.95% and 6.35%; in assay [2] (at 50.0 µM) it was -7.9% and -3.4%; in assay [3] (at 50.0 µM) it was -1.4% and -3.3%; in assay [4] (at 50.0 µM), 2.75% and -6.5%; in assay [5] (at 50.0 µM) it was 3.25% and 2.6%; in assay [6] (at 50.0 µM) it was -4.15% and 1.65%.
